From PubChem BioAssay (NCI) come the findings set out here.

Among the test systems are NCI-H23 lung; NCI-H226 lung; NCI-H322M lung; HOP-62 NSCLC; NCI-H460 lung; HOP-92 NSCLC; NCI-H522 lung; A549/ATCC NSCLC; 786-0 renal; COLO 205 colon; DU-145 prostate; K-562 leukemia; MALME-3M melanoma; MDA-MB-231 breast; RXF 393 renal; SF-268 CNS; SF-295 CNS; SF-539 CNS; UACC-257 melanoma; M14 melanoma.
What all share (assay): NCI-60 one-dose screen, 48 h (100 = growth as untreated, 0 = no growth, -100 = all killed)
What all share (conditions): 10 µM unless noted

Compounds without any hit were thinned out: in the full panel of roughly 83,000, 20% have a hit.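 Single-dose data. Exposure time 48 hours. Values below 10 considered active.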 Unmarked numbers belong to inactive results. Activity calls are given as the source filed them.

Consider `N/C(=N\c1nc2ccccc2s1)NC(=O)Nc1ccccc1[N+](=O)[O-]`, for which the growth was 14.3% in the test with NCI-H23 lung; 29.1% in the test on NCI-H226 lung; 39.9% with NCI-H322M lung; 30.1% with HOP-62 NSCLC; 11.1% in the test on NCI-H460 lung; -5.71% (active) with HOP-92 NSCLC. Also, the growth with NCI-H522 lung was -50.1% (active); in the test on A549/ATCC NSCLC it was 16.8%; in the test with 786-0 renal, 11%; with COLO 205 colon, -72% (active); in the test with DU-145 prostate it was 1.45% (active); in the test on K-562 leukemia, 10.6%. Moreover, the growth was 44.6% with MALME-3M melanoma; -1.5% (active) in the test with MDA-MB-231 breast; 36.4% in the test with RXF 393 renal; 23% in the test on SF-268 CNS; 1.71% (active) with SF-295 CNS; -41.1% (active) with SF-539 CNS. Moreover, the growth is 60.1% in the test with UACC-257 melanoma and 16.3% in the test on M14 melanoma.
With `CCCCCCCCCc1ccc(C(=O)Nc2cc(C)ccc2C(=O)OC)cc1`, the growth in the test on NCI-H23 lung was 102%; with NCI-H226 lung it was 98.9%; with NCI-H322M lung it was 112%; in the test on HOP-62 NSCLC, 107%; in the test on NCI-H460 lung it was 115%; in the test with HOP-92 NSCLC, 61.6%. In addition, the growth in the test on NCI-H522 lung is 101%; in the test with A549/ATCC NSCLC, 114%; in the test on 786-0 renal, 101%; in the test on COLO 205 colon it was 131%; in the test with DU-145 prostate it was 119%; with K-562 leukemia, 98.8%. Also, the growth in the test on MALME-3M melanoma is 99.8%; with MDA-MB-231 breast it was 103%; in the test on RXF 393 renal it was 117%; in the test with SF-268 CNS, 116%; in the test with SF-295 CNS it was 103%; in the test on SF-539 CNS, 112%. Also, the figures for the growth in the test on UACC-257 melanoma and in the test with M14 melanoma were 106% and 105%, respectively.
As for `COc1ccc(/C=C/C(=O)c2ccc(S(=O)(=O)NCCNc3nc(N(C)C)nc(N4CCOCC4)n3)cc2)cc1`, the growth with NCI-H23 lung is 97.7%; in the test with NCI-H226 lung it was 89.6%; in the test on NCI-H322M lung, 91.7%; in the test on HOP-62 NSCLC it was 102%; with NCI-H460 lung, 104%; with HOP-92 NSCLC, 93.1%. For the same molecule, the growth is 64.7% in the test on NCI-H522 lung; 91.5% with A549/ATCC NSCLC; 80.1% in the test on 786-0 renal; 110% with COLO 205 colon; 103% with DU-145 prostate; 35.9% in the test with K-562 leukemia. Further, the growth in the test with MALME-3M melanoma was 97.5%; in the test on MDA-MB-231 breast, 88.4%; in the test with RXF 393 renal it was 92.1%; in the test with SF-268 CNS, 84.1%; in the test with SF-295 CNS it was 92.5%; with SF-539 CNS, 83.7%. Further, the growth with UACC-257 melanoma was 96.5%; with M14 melanoma, 92.1%.
Regarding `COc1cc(/C=N/NC(=O)c2ccc(OCc3nc4ccc(Cl)cc4[nH]3)cc2)cc(OC)c1OC`, the growth with NCI-H23 lung was 34.7%; in the test on NCI-H226 lung, 35.5%; in the test on NCI-H322M lung it was 55.1%; in the test on HOP-62 NSCLC, 64.2%; in the test on NCI-H460 lung, 44.7%; in the test with HOP-92 NSCLC, 118%. The growth with NCI-H522 lung is 26.2%; in the test with A549/ATCC NSCLC, 59.2%; with 786-0 renal, 29.3%; in the test with COLO 205 colon, 29.3%; with DU-145 prostate, 64.5%; in the test on K-562 leukemia, 14.7%. Besides, the growth was 14.1% in the test with MALME-3M melanoma; 52.8% with MDA-MB-231 breast; -26.2% (active) in the test on RXF 393 renal; 70% in the test on SF-268 CNS; 13.2% with SF-295 CNS; 30.2% in the test on SF-539 CNS. Further, the growth with UACC-257 melanoma was 42.3%; in the test on M14 melanoma, 42.6%.
For `COc1ccc(N=Nc2c(N)nn3c(N)c(C#N)c(-c4ccc(F)cc4)nc23)cc1`, the growth in the test with NCI-H23 lung was 39.7%; in the test on NCI-H226 lung it was 55%; in the test with NCI-H322M lung it was 77%; in the test with HOP-62 NSCLC, 59.6%; in the test with NCI-H460 lung it was 61.1%; with HOP-92 NSCLC, -3.02% (active). The growth was 40.7% with NCI-H522 lung; 86.8% in the test with A549/ATCC NSCLC; 32% with 786-0 renal; 105% with COLO 205 colon; 58.8% in the test on DU-145 prostate; 68.6% with K-562 leukemia. Further, the growth was 48.7% with MALME-3M melanoma; -9.82% (active) in the test on MDA-MB-231 breast; 35.1% in the test on RXF 393 renal; 61.2% in the test with SF-268 CNS; 63% in the test with SF-295 CNS; -5.21% (active) in the test on SF-539 CNS. Besides, the figures for the growth in the test on UACC-257 melanoma and in the test with M14 melanoma were 105% and 80.2%, respectively.
On to `COc1cc(C2CC(c3ccc(S(=O)(=O)NCCNc4nc(N(C)C)nc(N5CCOCC5)n4)cc3)=Nc3c(N)nc(N)nc3N2)cc(OC)c1OC` (stereo not given), for which the growth is 97.4% in the test on NCI-H23 lung; 85.1% with NCI-H226 lung; 79.8% in the test on NCI-H322M lung; 90.8% in the test on HOP-62 NSCLC; 104% with NCI-H460 lung; 92.7% in the test on HOP-92 NSCLC. For the same molecule, the growth was 90.1% in the test on NCI-H522 lung; 98.3% in the test on A549/ATCC NSCLC; 94.3% in the test on 786-0 renal; 116% in the test with COLO 205 colon; 109% in the test with DU-145 prostate; 92.5% with K-562 leukemia. The growth in the test on MALME-3M melanoma is 92.6%; in the test with MDA-MB-231 breast, 80.8%; with RXF 393 renal, 85.7%; with SF-268 CNS, 89.6%; in the test with SF-295 CNS it was 94.4%; in the test on SF-539 CNS it was 96.8%. In addition, the figures for the growth in the test with UACC-257 melanoma and with M14 melanoma were 99.8% and 101%, respectively.
Take `COc1ccc(/C=C/c2nc3ccccc3n3c(-c4cccc([N+](=O)[O-])c4)nnc23)cc1`: the growth with NCI-H23 lung is -78.1% (active); with NCI-H226 lung it was -14.8% (active); with NCI-H322M lung it was 41%; in the test on HOP-62 NSCLC, 25.4%; in the test on NCI-H460 lung it was -35.6% (active); with HOP-92 NSCLC, -48.7% (active). For the same molecule, the growth with NCI-H522 lung was -72.7% (active); in the test on A549/ATCC NSCLC, -4.88% (active); in the test on 786-0 renal, -74.9% (active); in the test with COLO 205 colon, -70% (active); in the test on DU-145 prostate, -18% (active); in the test on K-562 leukemia it was 5.5% (active). The growth was -69.7% (active) in the test on MALME-3M melanoma; 1.23% (active) in the test on MDA-MB-231 breast; -85.2% (active) in the test on RXF 393 renal; -16.4% (active) in the test with SF-268 CNS; 12.4% in the test with SF-295 CNS; -86.5% (active) with SF-539 CNS. Moreover, the growth in the test with UACC-257 melanoma was -48.9% (active); with M14 melanoma it was -77.4% (active).
